Source: PubChem (National Center for Advancing Translational Sciences (NCATS))
The list is not random: actives were taken first. Their share in the collection is about 19%.
ELG1 DNA repair: blocks ELG1-dependent DNA repair in HEK293T cells; HEK293T ELG1-luciferase reporter, luminescence, 16 h; DNA damage induced by 5-fluorouridine; Potency, µM (series often up to 46.1 µM), hits mostly inhibitors; actives 2.3% (n = 330,000); note: nearly all actives have a fitted effect of over 55% in size
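Reporter activity after DNA damage by 5-fluorouridine is monitored. Compound-treated cells incubate 16 hr at 37 °C, then ONE-Glo is added for 30 min before luminescence reading.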
TDP1 cell CPT: growth inhibition of DT40 Tdp1-/-;hTDP1 cells with camptothecin (screen for TDP1 inhibitors). Potency, µM (titrated, usually from 46.2 µM), hits mostly inhibitors. actives 12% (n = 420,000). chicken DT40 Tdp1-/-;hTDP1 cells + 20 nM CPT, ATP luminescence, 48 h; note: nearly all actives have a fitted effect of over 55% in size
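Chicken DT40 Tdp1-/- cells stably complemented with human TDP1 were seeded at 400 cells/well in medium containing 20 nM camptothecin, exposed to pin-transferred compounds, and grown at 37 °C for at least 48 hr. Viability was read as ATP luminescence.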
HT1080NT lethal: kills 2HG-producing HT-1080-NT fibrosarcoma cells | HT-1080-NT fibrosarcoma viability, CellTiter-Glo ATP luminescence, 48 h | Potency, µM (series often up to 46.1 µM), most hits filed as cytotoxic | actives 1.6% (n = 360,000) | AID 686970;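 note: NT is the 2HG producing partner of a matched IDH1 knockdown line; nearly all actives have a fitted effect of over 55% in size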
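Luminescent CellTiter-Glo readout after 48 hours of compound exposure at 37 degrees C defined viability of HT-1080-NT cells. Activity was normalized to DMSO wells and cell-free media wells; concentration-response curves were fitted and assigned curve classes.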
TDP1 cell noCPT: qHTS for Inhibitors of human tyrosyl-DNA phosphodiesterase 1 (TDP1): qHTS in cells in absence of CPT; DT40 Tdp1-/- hTDP1 cells, no CPT, ATP luminescence, 48 h; Potency, µM (doses to about 46.2 µM), most hits filed as inhibitors; actives 15% (n = 420,000); note: nearly all actives have a fitted effect of over 55% in size
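Chicken DT40 Tdp1-/- cells stably complemented with human TDP1 were seeded at 400 cells/well with DMSO in place of 20 nM camptothecin. After compound pinning, cells grew at least 48 hr at 37 °C; viability read by CellTiter-Glo luminescence.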
IL-1B inflam inh: blocks inflammasome-driven IL-1 beta release; THP-1 LPS/ATP IL-1B secretion, AlphaLISA, 16 h; active compounds read low; activity change, % at 57.5 µM; actives 4.7% (n = 360,000); AID 743279; in the data active = activity change below about -50%; inconclusive = mostly about -30% to -49%
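Secreted IL-1B measured by AlphaLISA bead assay after 16 h compound exposure of THP-1 cells; compounds (final up to 57.5 uM) added 1 h before LPS (250 ng/mL) and ATP (1.25 mM) stimulation; lower signal means less secretion.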
HT1080 IDH1KD tx: HT-1080 IDH1 knockdown cell toxicity (counter line); HT-1080 IDH1 knockdown viability, ATP luminescence, 48 h; Potency, µM (titrated, usually from 46.1 µM), most hits filed as cytotoxic; actives 2% (n = 360,000); AID 686971
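After a 2 h attachment period, IDH1KD HT-1080 cells took pin-transferred compound for 48 h at 37 °C; ATP-based luminescence after 10 min room-temperature reagent incubation reported viability.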
Each line names hits and unclear results; the compound was inactive in the other large screens. Unless noted, calls come from the whole dose curve; as a rule, active = well fitted curve in the direction sought with a large enough effect; inconclusive = small, poorly fitted or top-dose-only effect, or another doubt; inactive = no such curve, though single readings can be large; an effect the other way counts as inactive or inconclusive.

CCC(C)(C)NC(=O)C1CC(=O)N(CCc2ccc(F)cc2)C1 (centres undefined)	none
CCn1c2ccccc2c2cc(N)ccc21	TDP1 cell CPT 26µM, HT1080NT lethal inconclusive, TDP1 cell noCPT inconclusive, HT1080 IDH1KD tx inconclusive
O=C(CCS(=O)(=O)c1ccccc1)N1CCN(c2ccccc2)CC1	ELG1 DNA repair inconclusive
O=C(Nc1cccc(Cl)c1)C(Cc1ccccc1)n1cccc1 (centres undefined)	TDP1 cell CPT 23µM, TDP1 cell noCPT 18µM (no result: ELG1 DNA repair, HT1080NT lethal, IL-1B inflam inh, HT1080 IDH1KD tx)
O=[N+]([O-])c1cccc(COc2ccc(CN3CCCCC3)cc2)c1	TDP1 cell CPT 20.6µM, TDP1 cell noCPT 23.1µM (no result: ELG1 DNA repair)
CN(C)c1cc[n+](CC(=O)Nc2ccc(OC(F)F)cc2)cc1	TDP1 cell CPT 23µM, TDP1 cell noCPT 15µM, HT1080 IDH1KD tx inconclusive
O=C(NCC1CCCO1)c1nn2c(c1Cl)NC(c1ccc(F)cc1)CC2C(F)(F)F (centres undefined)	TDP1 cell CPT 16.4µM, TDP1 cell noCPT inconclusive
C[C@H]1CCC(=O)N([C@H](CC#N)Cc2ccccc2)CC1	none
Cc1nn(C)cc1CNC(=O)c1cc2n(n1)C(C(F)(F)F)CC(c1cccs1)N2 (centres undefined)	ELG1 DNA repair 23.1µM, TDP1 cell CPT inconclusive, TDP1 cell noCPT inconclusive
O=c1c2c([N+](=O)[O-])cc([N+](=O)[O-])cc2sn1-c1ccc(Br)cc1	TDP1 cell CPT 10.3µM, TDP1 cell noCPT inconclusive
CN(C)c1cc[n+](CC(=O)Nc2cccc([N+](=O)[O-])c2)cc1	TDP1 cell CPT inconclusive, TDP1 cell noCPT 3.3µM
Cc1cc(C)nc(Nc2cccc(C(F)(F)F)c2)n1	none
CN(CCNC(=O)c1ccc(/C=N/O)nc1)Cc1ccccc1	none
CCCCN(Cc1nc2ccccc2c(=O)[nH]1)C(=O)c1nn(C)c(=O)c2ccccc12	TDP1 cell CPT inconclusive, TDP1 cell noCPT inconclusive
COc1ccc(C(C)=O)cc1Cn1c(C)c(C(=O)NCc2cccc(Cl)c2)sc1=O	TDP1 cell CPT inconclusive, TDP1 cell noCPT 20.6µM (no result: ELG1 DNA repair)
CCN(Cc1ccncc1)C(=O)c1cc(Br)cc(Br)c1O	none
COc1ccc(-n2cc(CNCCCn3ccnc3)c(-c3cccc(F)c3)n2)cc1	TDP1 cell CPT inconclusive, IL-1B inflam inh inconclusive, HT1080 IDH1KD tx inconclusive
Cc1ccccc1OC1CCN(C(=O)c2cc(COc3ccccc3)on2)CC1	none
Cc1ccccc1N(C(=O)c1snc(C(N)=O)c1N)C(C(=O)NCC1CCCO1)c1ccc(N(C)C)cc1 (centres undefined)	TDP1 cell CPT inconclusive, TDP1 cell noCPT inconclusive
CCc1ccc(N2CC(C(=O)Nc3ccc(S(=O)(=O)N4CCOCC4)cc3)CC2=O)cc1 (centres undefined)	TDP1 cell CPT inconclusive, TDP1 cell noCPT inconclusive, IL-1B inflam inh -60.6
COc1ccc(/C(C)=N/NC(=O)Cc2ccc(Cl)cc2)cc1	none
CCN1C(=S)N[C@@H](c2cccs2)C(C(=O)OC)=C1C	TDP1 cell CPT inconclusive
CCn1c2ccccc2c2c3ncc4cccn4c3ccc21	ELG1 DNA repair inconclusive, TDP1 cell CPT 4.11µM, TDP1 cell noCPT 6.51µM, IL-1B inflam inh -75.9
COc1ccc(N2CCN(c3cc(C)nc4ccc(OC)cc34)CC2)cc1	ELG1 DNA repair 13µM, TDP1 cell CPT 14.6µM, TDP1 cell noCPT 23.1µM, HT1080 IDH1KD tx inconclusive
Cc1ccc(CN2CCC[C@]3(N[C@H](c4ccc(C(F)(F)F)cc4)[C@@H]4C(=O)N(Cc5ccccc5)C(=O)[C@@H]43)C2=O)cc1	TDP1 cell CPT 20.6µM, TDP1 cell noCPT 20.6µM (no result: ELG1 DNA repair)
NNC(=O)c1sc(-c2ccccc2)cc1N	TDP1 cell CPT inconclusive, TDP1 cell noCPT inconclusive, IL-1B inflam inh -53.7
O=C(NCCSCc1ccco1)Nc1ccc(Cl)cc1	TDP1 cell CPT inconclusive, TDP1 cell noCPT 12µM (no result: ELG1 DNA repair)
Cc1ccc(NC(=O)Cc2nn(C)c(=O)c3ccccc23)cc1F	ELG1 DNA repair inconclusive, TDP1 cell CPT 2.31µM, HT1080NT lethal inconclusive, TDP1 cell noCPT 2.59µM, HT1080 IDH1KD tx inconclusive
CCCSc1ncc(Cl)c(C(=O)Nc2scc(-c3ccc(C)cc3)c2C(=O)OCC)n1	none (no result: ELG1 DNA repair, HT1080NT lethal, IL-1B inflam inh, HT1080 IDH1KD tx)
CN(C)c1ccnc2c[cH-]cc12.[Fe].c1ccc(-[c-]2[c-](-c3ccccc3)[c-](-c3ccccc3)[c-](-c3ccccc3)[c-]2-c2ccccc2)cc1 (centres undefined)	ELG1 DNA repair inconclusive, TDP1 cell CPT 5.17µM, TDP1 cell noCPT 3.66µM
COc1ccc(C2=NN(C(=O)c3ccccc3)C(c3ccccc3)C2)c(O)c1 (centres undefined)	ELG1 DNA repair inconclusive, TDP1 cell CPT inconclusive, TDP1 cell noCPT 18.4µM
Cc1cc(C(=O)CSc2nnc(-c3ccco3)o2)c(C)n1Cc1ccco1	TDP1 cell CPT 21µM, TDP1 cell noCPT 23µM
